Results published in PubChem BioAssay.
“And” between values parts separate entries of the source, which are not always exact repeats. Equal values may be shown once. Where a structure was tested more than once in an assay, its records may differ in their call. The source made the active and inactive calls.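 The calls were made as follows, unless noted: active = normalized viability below 100% at a tested concentration; inactive = the rest.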

Assays:
[1] = molecular target: 6-phosphogluconate dehydrogenase, decarboxylating (Homo sapiens) (UniProt P52209); test: inhibition of human phosphogluconate dehydrogenase – biochemical, recombinant enzyme, NADPH absorbance, primary screen (AID 1159550;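 active = at least 20% inhibition of 6-phosphogluconate dehydrogenase activity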); details: recombinant 6PGD, NADPH absorbance 341 nm; at 10 µM; stronger effect = higher value
[2] = EMT-state selective cytotoxicity in co-culture – imaging, PC-3E GFP, TEM4-18 mCherry, primary screen (AID 1345086;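 active = compounds killing one labelled cell type while sparing the other, by normalised counts and ratio limits, not self-fluorescent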;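 as to all read-outs here: cells exposed to compound for 72 h before imaging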;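 as to red/green cell ratio (normalised): normalised mesenchymal count divided by normalised epithelial count so high means epithelial killing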); details: PC-3E GFP / TEM4-18 mCherry co-culture, imaging cell counts, at 1 µM; for red/green cell ratio (normalised): actives lie on both sides, counts scaled to control wells, 1 = unselective
[3] = compounds altering viability of human ES cells (AID 493140; call rule not given here;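 also: cells exposed to compounds for four days before counting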); details: human embryonic stem cell survival screen; stronger effect = higher value
[4] = P. berghei load reduction in hepatocytes – cell-based, HepG2, luciferase luminescence, HepG2 viability, primary screen (AID 624349; in the data active = parasite load remaining mostly below about 12%, no sharp cut-off; inactive = mostly above about 10%;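 also: 100% = mean of DMSO negative control wells on the same plate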); details: P. berghei liver stage in HepG2, luciferase luminescence, concentration not given here; parasite load remaining: stronger effect = lower value; viability: measured here: HepG2 viability without parasites
[5] = MELAS cybrid and Rieske KO viability enhancers – cell-based, MELAS cybrids, Rieske KO mouse fibroblasts, CellTiter-Glo, primary screen (AID 1508586;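 active = mean z-score across replicates of 1.96 or higher in either the MELAS or the Rieske mutant cell line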;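 also: z relative to plate mean and SD of compound and empty wells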); details: low glucose
[6] = molecular target: Mitogen-activated protein kinase 7 (Homo sapiens) (UniProt Q13164); test: Gal4-ERK5 driven luciferase induction – cell-based, HTS, primary screen (AID 1508626;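 active = luciferase signal above three times the same-plate solvent-only control wells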;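 also: luciferase driven by Gal4-ERK5 fusion binding five Gal4 sites before minimal TATA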); details: HeLa Gal4-ERK5 transactivation, 18 h, at 5 µM, stronger effect = higher value
[7] = galactose survival enhancers in mitochondrial complex I cybrids – cell-based, galactose medium, ATP luminescence, primary screen (AID 1645843;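 active = z-score of at least 1.8 in each of two replicates, scored against plate mean and spread of sample wells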;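 also: positive z means more ATP and so rescue of galactose-driven cybrid death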); details: complex I mutant cybrid cells, 72 h, stronger effect = higher value
[8] = viability loss with induced miR-34 in A549 – imaging, A549 dox-inducible miR-34, nuclei and caspase counts, primary screen (AID 1347080;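 active = compounds whose cell count with miR-34 switched on is under 0.7 times the count with it off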); details: A549 miR-34 inducible, Hoechst nuclei count, 48 h
[9] = molecular target: NAD(+) hydrolase SARM1 (Homo sapiens) (UniProt Q6SZW1); test: blocking NAD cleavage by SARM1 SAM-TIR – cell lysate, NAD-Glo luminescence (AID 1508614;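 active = compound whose remaining NAD level is above about 45 nM, limit read from the data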;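 also: higher remaining NAD means stronger inhibition of SARM1 NADase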); details: SAM-TIR HEK293T lysate NADase, at 1 µM, stronger effect = higher value
[10] = drug combination growth inhibition, ovarian cancer – cell-based, oncology-focused library, rucaparib conditional, profiling panel (AID 1508598); details: patient-derived ovarian cancer cells, CellTiter-Glo viability, 144 h, stronger effect = lower value
[11] = measured here: epithelial PC-3E GFP cell survival
[12] = measured here: mesenchymal TEM4-18 mCherry cell survival
[13] = MELAS cybrid survival, CellTiter-Glo 48 h, stronger effect = higher value
[14] = Rieske KO mouse fibroblast survival, CellTiter-Glo 72 h
[15] = stronger effect = lower value, cell number ratio, induced over uninduced
[16] = measured here: relative caspase fold change +Dox/-Dox
[17] = measured here: total cells with miR-34 induction, stronger effect = lower value
[18] = measured here: total cells without miR-34 induction

6-phosphogluconate dehydrogenase, decarboxylating (Homo sapiens), sequence (P52209 whole entry, looked up): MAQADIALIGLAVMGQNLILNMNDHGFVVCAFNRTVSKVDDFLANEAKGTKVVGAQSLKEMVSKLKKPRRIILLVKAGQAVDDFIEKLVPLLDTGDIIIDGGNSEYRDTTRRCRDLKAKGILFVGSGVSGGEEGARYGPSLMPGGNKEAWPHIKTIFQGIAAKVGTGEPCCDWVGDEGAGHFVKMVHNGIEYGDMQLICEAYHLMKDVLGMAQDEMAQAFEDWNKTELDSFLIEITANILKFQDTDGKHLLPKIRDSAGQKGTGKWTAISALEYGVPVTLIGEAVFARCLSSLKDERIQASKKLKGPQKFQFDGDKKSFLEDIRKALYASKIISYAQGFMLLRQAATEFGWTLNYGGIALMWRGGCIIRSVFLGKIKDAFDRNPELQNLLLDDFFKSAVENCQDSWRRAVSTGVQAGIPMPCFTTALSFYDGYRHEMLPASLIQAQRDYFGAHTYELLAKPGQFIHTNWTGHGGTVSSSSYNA
Mitogen-activated protein kinase 7 (Homo sapiens), sequence (Q13164 whole entry, looked up, the tested form may be a part): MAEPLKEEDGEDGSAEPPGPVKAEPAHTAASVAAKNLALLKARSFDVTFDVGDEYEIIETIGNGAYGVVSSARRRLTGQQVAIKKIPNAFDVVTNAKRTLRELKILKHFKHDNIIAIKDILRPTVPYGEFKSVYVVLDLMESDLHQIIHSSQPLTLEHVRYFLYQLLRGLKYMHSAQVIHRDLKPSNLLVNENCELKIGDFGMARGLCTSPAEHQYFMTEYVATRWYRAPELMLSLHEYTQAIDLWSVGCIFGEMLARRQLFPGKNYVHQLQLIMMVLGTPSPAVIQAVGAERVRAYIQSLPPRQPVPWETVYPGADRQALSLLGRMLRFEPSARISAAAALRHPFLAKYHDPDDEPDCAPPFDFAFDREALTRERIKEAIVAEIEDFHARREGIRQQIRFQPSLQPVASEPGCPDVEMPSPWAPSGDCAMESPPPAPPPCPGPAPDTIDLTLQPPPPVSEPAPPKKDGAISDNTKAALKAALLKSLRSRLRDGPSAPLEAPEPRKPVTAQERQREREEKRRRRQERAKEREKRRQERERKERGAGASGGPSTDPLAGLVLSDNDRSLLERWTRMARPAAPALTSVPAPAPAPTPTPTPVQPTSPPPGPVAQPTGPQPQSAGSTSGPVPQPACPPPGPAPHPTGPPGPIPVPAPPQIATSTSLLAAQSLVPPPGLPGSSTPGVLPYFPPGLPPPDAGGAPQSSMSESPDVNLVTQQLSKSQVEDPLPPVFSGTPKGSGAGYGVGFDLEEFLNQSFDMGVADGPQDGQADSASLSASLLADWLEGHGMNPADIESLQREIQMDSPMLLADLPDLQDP
NAD(+) hydrolase SARM1 (Homo sapiens), sequence (Q6SZW1 whole entry, looked up): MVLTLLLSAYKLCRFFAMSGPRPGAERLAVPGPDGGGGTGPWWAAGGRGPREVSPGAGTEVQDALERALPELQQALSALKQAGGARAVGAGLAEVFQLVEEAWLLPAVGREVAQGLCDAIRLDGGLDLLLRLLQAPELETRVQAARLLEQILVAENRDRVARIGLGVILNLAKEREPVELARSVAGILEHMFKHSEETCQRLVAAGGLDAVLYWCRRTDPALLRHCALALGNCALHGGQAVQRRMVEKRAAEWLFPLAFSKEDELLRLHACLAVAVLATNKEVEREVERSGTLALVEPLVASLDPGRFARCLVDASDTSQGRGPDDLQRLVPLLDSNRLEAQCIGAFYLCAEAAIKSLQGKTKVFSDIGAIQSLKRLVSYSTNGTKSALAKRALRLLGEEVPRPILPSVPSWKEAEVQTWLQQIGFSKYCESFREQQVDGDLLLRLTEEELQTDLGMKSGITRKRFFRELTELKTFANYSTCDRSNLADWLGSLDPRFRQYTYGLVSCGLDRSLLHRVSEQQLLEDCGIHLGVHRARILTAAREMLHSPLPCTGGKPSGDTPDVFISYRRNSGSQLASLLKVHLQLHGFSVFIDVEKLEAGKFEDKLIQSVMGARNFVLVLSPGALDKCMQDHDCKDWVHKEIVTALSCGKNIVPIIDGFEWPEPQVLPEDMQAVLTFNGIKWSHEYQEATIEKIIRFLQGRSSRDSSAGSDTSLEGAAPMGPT

O=C(O)CCC(=O)OCC(NC(=O)C(Cl)Cl)C(O)c1ccc([N+](=O)[O-])cc1 (configuration not stated)
inhibition [1]: 1.37% (inactive) | red/green cell ratio (normalised) [2]: 1.01 (inactive) | normalised cell number [2, 11]: 1.15 | normalised cell number [2, 12]: 1.16

COC(=O)c1cc(=O)c(O)c2c(O)c(O)ccc2c1
inhibition [1]: -4.56% (inactive) | red/green cell ratio (normalised) [2]: 0.88 (inactive) | normalised cell number [2, 11]: 1.21 | normalised cell number [2, 12]: 1.06

O=c1cc(-c2ccc(O)cc2)oc2cc(O)cc(O)c12
survival [3]: 17.8 (inactive) | parasite load remaining [4]: 95.8% (inactive) and 11.3% (inactive) and 116% (inactive) | viability [4]: 94.9% and 100% and 77.5% | inhibition [1]: -0.0494% (inactive) | red/green cell ratio (normalised) [2]: 0.91 (inactive) | normalised cell number [2, 11]: 1.2 | normalised cell number [2, 12]: 1.09 | z-score [5, 13]: -0.412 (inactive) | z-score [5, 14]: 0.346 | luciferase signal [6]: 64 AU (inactive) | z-score [7]: 2.56 (active) and -0.305 (inactive)

COc1cccc(-c2cc(=O)c3ccc(OC)cc3o2)c1
inhibition [1]: -2.44% (inactive) | red/green cell ratio (normalised) [2]: 1.01 (inactive) | normalised cell number [2, 11]: 1.02 | normalised cell number [2, 12]: 1.03

CCCCCCCCCCCC1=C(O)C(=O)C=C(O)C1=O
parasite load remaining [4]: 136% (inactive) | viability [4]: 84.4% | inhibition [1]: 15% (inactive) | red/green cell ratio (normalised) [2]: 0.91 (inactive) | normalised cell number [2, 11]: 1.09 | normalised cell number [2, 12]: 1 | fold change [8, 15]: 0.793 (inactive) and 1.27 (inactive) | fold change [8, 16]: 2.63 and 0.764 | cell count [8, 17]: 7270 and 2440 | cell count [8, 18]: 9160 and 1930 | z-score [5, 13]: -0.242 (inactive) | z-score [5, 14]: -0.154 | luciferase signal [6]: 40 AU (inactive) | z-score [7]: -0.595 (inactive)

COc1ccc(-c2cc(=O)c3c(O)cc(O)c(-c4cc(-c5cc(=O)c6c(O)cc(O)cc6o5)ccc4OC)c3o2)cc1
inhibition [1]: 10.8% (inactive) | red/green cell ratio (normalised) [2]: 0.98 (inactive) | normalised cell number [2, 11]: 0.79 | normalised cell number [2, 12]: 0.78

COc1cc(-c2coc3cc(OCc4ccccc4)c(OC)c(O)c3c2=O)cc(OCc2ccccc2)c1OC
inhibition [1]: 16.5% (inactive) | red/green cell ratio (normalised) [2]: 0.82 (inactive) | normalised cell number [2, 11]: 1.05 | normalised cell number [2, 12]: 0.86

O=C(O)c1cccnc1C(=O)O
parasite load remaining [4]: 83.9% (inactive) | viability [4]: 75.4% | inhibition [1]: 2.35% (inactive) | red/green cell ratio (normalised) [2]: 0.71 (inactive) | normalised cell number [2, 11]: 1.39 | normalised cell number [2, 12]: 0.99 | fold change [8, 15]: 0.98 (inactive) and 0.953 (inactive) | fold change [8, 16]: 1.66 and 1.07 | cell count [8, 17]: 9820 and 8590 | cell count [8, 18]: 10000 and 9010 | luciferase signal [6]: 84 AU (inactive) | z-score [7]: 0.32 (inactive) and -0.225 (inactive)

Cc1cc(=O)oc2cc(O)cc(O)c12
inhibition [1]: 3.6% (inactive) | red/green cell ratio (normalised) [2]: 0.8 (inactive) | normalised cell number [2, 11]: 1.18 | normalised cell number [2, 12]: 0.94

CC1NC(=O)NC1=O (configuration not stated)
inhibition [1]: -12% (inactive) | red/green cell ratio (normalised) [2]: 0.85 (inactive) | normalised cell number [2, 11]: 0.94 | normalised cell number [2, 12]: 0.79

O=C(/C=C/C(=O)Oc1ccccc1C(=O)O)Oc1ccccc1C(=O)O
inhibition [1]: -15.7% (inactive) | red/green cell ratio (normalised) [2]: 1.09 (inactive) | normalised cell number [2, 11]: 1.17 | normalised cell number [2, 12]: 1.27

NCCc1cnc[nH]1
parasite load remaining [4]: 99.6% (inactive) and 68.2% (inactive) | viability [4]: 74.2% and 99% | inhibition [1]: 11.6% (inactive) | red/green cell ratio (normalised) [2]: 1.19 (inactive) | normalised cell number [2, 11]: 0.99 | normalised cell number [2, 12]: 1.18 | z-score [5, 13]: 1.03 (inactive) and -0.124 (inactive) and -0.135 (inactive) | z-score [5, 14]: -0.434 and -0.222 and -0.159 | remaining NAD [9]: 10 nM (inactive) | luciferase signal [6]: 68 AU (inactive) | z-score [7]: 0.205 (inactive) and 0.305 (inactive) and 0.49 (inactive)

COc1cc(OC)c(-c2c(OC)cc(OC)cc2OC)c(OC)c1
inhibition [1]: 11.7% (inactive) | red/green cell ratio (normalised) [2]: 1.06 (inactive) | normalised cell number [2, 11]: 0.99 | normalised cell number [2, 12]: 1.04

CC(C)=CCCC1(C)C=Cc2c(O)c3c(c(CC=C(C)C)c2O1)OC12C(=CCCC1C(C)(C)O[C@@]2(C/C=C(\C)C(=O)O)C(=O)O)C3=O (some centres not stated)
inhibition [1]: 0.371% (inactive) | red/green cell ratio (normalised) [2]: 0.93 (inactive) | normalised cell number [2, 11]: 1.16 | normalised cell number [2, 12]: 1.08

COc1cc(OC)c2c(OC)c(-c3ccc4c(c3)OCO4)c(=O)oc2c1
inhibition [1]: -4.99% (inactive) | red/green cell ratio (normalised) [2]: 1.02 (inactive) | normalised cell number [2, 11]: 0.92 | normalised cell number [2, 12]: 0.94

COc1cccc2c1CCC1CC(=O)CC[C@]21C (some centres not stated)
inhibition [1]: -1.22% (inactive) | red/green cell ratio (normalised) [2]: 0.76 (inactive) | normalised cell number [2, 11]: 1 | normalised cell number [2, 12]: 0.76

COc1cc2c(cc1OC)C1C(=O)c3c(cc4c(c3O)C=CC(C)(C)O4)OC1CO2 (configuration not stated)
inhibition [1]: 7.64% (inactive) | red/green cell ratio (normalised) [2]: 0.76 (inactive) | normalised cell number [2, 11]: 1.04 | normalised cell number [2, 12]: 0.79

COc1c(C)c2c(c(O)c1C/C=C(\C)CCC(=O)O)C(=O)OC2
survival [3]: 0.167 (inactive) | inhibition [1]: -6.15% (inactive) | red/green cell ratio (normalised) [2]: 0.6 (active) | normalised cell number [2, 11]: 0.58 | normalised cell number [2, 12]: 0.35 | z-score [5, 13]: -0.0503 | z-score [5, 14]: 2.98 | viability ([10]; at 0.000305 µM, OCI-C5x cells, with rucaparib 10 µM, 100% = cells with rucaparib alone): 117% (inactive) | viability ([10]; at 0.000305 µM, OCI-C5x cells, without rucaparib): 124% (inactive) | viability ([10]; at 0.000305 µM, OCI-P5x cells, with rucaparib 20 µM, 100% = cells with rucaparib alone): 87.8% (active) | viability ([10]; at 0.000305 µM, OCI-P5x cells, without rucaparib): 96% (active) | viability ([10]; at 0.00122 µM, OCI-C5x cells, with rucaparib 10 µM, 100% = cells with rucaparib alone): 121% (inactive) | viability ([10]; at 0.00122 µM, OCI-C5x cells, without rucaparib): 126% (inactive) | viability ([10]; at 0.00122 µM, OCI-P5x cells, with rucaparib 20 µM, 100% = cells with rucaparib alone): 90.6% (active) | viability ([10]; at 0.00122 µM, OCI-P5x cells, without rucaparib): 103% (inactive) | viability ([10]; at 0.00488 µM, OCI-C5x cells, with rucaparib 10 µM, 100% = cells with rucaparib alone): 129% (inactive) | viability ([10]; at 0.00488 µM, OCI-C5x cells, without rucaparib): 128% (inactive) | viability ([10]; at 0.00488 µM, OCI-P5x cells, with rucaparib 20 µM, 100% = cells with rucaparib alone): 96.9% (active) | viability ([10]; at 0.00488 µM, OCI-P5x cells, without rucaparib): 109% (inactive) | viability ([10]; at 0.0195 µM, OCI-C5x cells, with rucaparib 10 µM, 100% = cells with rucaparib alone): 121% (inactive) | viability ([10]; at 0.0195 µM, OCI-C5x cells, without rucaparib): 129% (inactive) | viability ([10]; at 0.0195 µM, OCI-P5x cells, with rucaparib 20 µM, 100% = cells with rucaparib alone): 95.2% (active) | viability ([10]; at 0.0195 µM, OCI-P5x cells, without rucaparib): 112% (inactive) | viability ([10]; at 0.0781 µM, OCI-C5x cells, with rucaparib 10 µM, 100% = cells with rucaparib alone): 166% (inactive) | viability ([10]; at 0.0781 µM, OCI-C5x cells, without rucaparib): 162% (inactive) | viability ([10]; at 0.0781 µM, OCI-P5x cells, with rucaparib 20 µM, 100% = cells with rucaparib alone): 97.4% (active) | viability ([10]; at 0.0781 µM, OCI-P5x cells, without rucaparib): 97% (active) | viability ([10]; at 0.313 µM, OCI-C5x cells, with rucaparib 10 µM, 100% = cells with rucaparib alone): 180% (inactive) | viability ([10]; at 0.313 µM, OCI-C5x cells, without rucaparib): 189% (inactive) | viability ([10]; at 0.313 µM, OCI-P5x cells, with rucaparib 20 µM, 100% = cells with rucaparib alone): 85.4% (active) | viability ([10]; at 0.313 µM, OCI-P5x cells, without rucaparib): 62.1% (active) | viability ([10]; at 1.25 µM, OCI-C5x cells, with rucaparib 10 µM, 100% = cells with rucaparib alone): 128% (inactive) | viability ([10]; at 1.25 µM, OCI-C5x cells, without rucaparib): 117% (inactive) | viability ([10]; at 1.25 µM, OCI-P5x cells, with rucaparib 20 µM, 100% = cells with rucaparib alone): 70% (active) | viability ([10]; at 1.25 µM, OCI-P5x cells, without rucaparib): 40.7% (active) | viability ([10]; at 5 µM, OCI-C5x cells, with rucaparib 10 µM, 100% = cells with rucaparib alone): 73.1% (active) | viability ([10]; at 5 µM, OCI-C5x cells, without rucaparib): 56.4% (active) | viability ([10]; at 5 µM, OCI-P5x cells, with rucaparib 20 µM, 100% = cells with rucaparib alone): 46.2% (active) | viability ([10]; at 5 µM, OCI-P5x cells, without rucaparib): 30.7% (active) | remaining NAD [9]: 10 nM (inactive) | luciferase signal [6]: 48 AU (inactive) | z-score [7]: 1.33 (inactive) and 1.68 (inactive)
